# Laboratory results as given in publication PMC7862700, “An all-to-all approach to the identification of sequence-specific readers for epigenetic DNA modifications on cytosine”.
# What was measured:
# Assay in all cases: DAPPL (digital affinity profiling via proximity ligation, sequencing); 10 mM Tris-HCl pH 7.5, 50 mM NaCl, 1 mM DTT, 4% glycerol, room temperature, 30 min; GST-TFs on glutathione beads, 16-mer random dsDNA library, 0.1% formaldehyde crosslink after washing; high values mean tight binding
# Conditions in all cases: protein: recombinant; tags: N-terminal GST; dsDNA, one strand shown
# [1] = target: T1, ERF (Homo sapiens, UniProt P50548 1-548)
# T1 sequence: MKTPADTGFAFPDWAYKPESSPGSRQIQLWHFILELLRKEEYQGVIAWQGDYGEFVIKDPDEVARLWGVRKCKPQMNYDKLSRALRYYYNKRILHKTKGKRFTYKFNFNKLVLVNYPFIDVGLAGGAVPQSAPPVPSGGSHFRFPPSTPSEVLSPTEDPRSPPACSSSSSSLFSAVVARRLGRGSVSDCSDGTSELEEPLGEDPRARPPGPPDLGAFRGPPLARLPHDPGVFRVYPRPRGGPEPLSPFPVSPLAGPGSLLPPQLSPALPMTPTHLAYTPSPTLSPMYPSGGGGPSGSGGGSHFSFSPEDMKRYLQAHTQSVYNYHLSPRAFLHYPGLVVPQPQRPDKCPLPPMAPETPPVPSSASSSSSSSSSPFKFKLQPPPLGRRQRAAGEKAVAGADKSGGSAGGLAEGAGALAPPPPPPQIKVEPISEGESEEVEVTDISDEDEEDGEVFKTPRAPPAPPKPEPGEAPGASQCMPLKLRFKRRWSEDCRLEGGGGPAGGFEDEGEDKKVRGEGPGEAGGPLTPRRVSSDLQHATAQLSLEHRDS
# In short: (§1)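 Binding signal is defined as a hexamer's read frequency for one factor over its frequency for the tag-only sample. To obtain reads, GST-fused human transcription factors were expressed in yeast, captured on glutathione beads, barcoded with DNA and pooled with that sample. Pools met 200 nmole of a 16-mer random double-stranded DNA library in Tris/NaCl/DTT/glycerol buffer for 30 min at room temperature before washing, 0.1% formaldehyde crosslinking, proximity ligation (BsaI/T4 ligase, 1 h, 37 °C), PCR and Illumina NextSeq500 sequencing.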
# [2] = target: T2, ETV3L (Homo sapiens, UniProt Q6ZN32 1-361)
# T2 sequence: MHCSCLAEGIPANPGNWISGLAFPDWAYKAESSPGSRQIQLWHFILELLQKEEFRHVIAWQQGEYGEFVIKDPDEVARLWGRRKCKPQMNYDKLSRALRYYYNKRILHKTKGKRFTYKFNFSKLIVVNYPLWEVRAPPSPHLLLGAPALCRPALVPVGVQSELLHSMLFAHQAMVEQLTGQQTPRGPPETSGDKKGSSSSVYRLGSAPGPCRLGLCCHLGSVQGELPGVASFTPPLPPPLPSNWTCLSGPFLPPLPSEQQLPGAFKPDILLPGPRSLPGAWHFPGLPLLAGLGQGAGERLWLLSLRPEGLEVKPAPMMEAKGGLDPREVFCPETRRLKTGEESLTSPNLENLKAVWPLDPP
# In short: as §1
# [3] = target: T3, ETS2 (Homo sapiens, UniProt P15036 1-469)
# T3 sequence: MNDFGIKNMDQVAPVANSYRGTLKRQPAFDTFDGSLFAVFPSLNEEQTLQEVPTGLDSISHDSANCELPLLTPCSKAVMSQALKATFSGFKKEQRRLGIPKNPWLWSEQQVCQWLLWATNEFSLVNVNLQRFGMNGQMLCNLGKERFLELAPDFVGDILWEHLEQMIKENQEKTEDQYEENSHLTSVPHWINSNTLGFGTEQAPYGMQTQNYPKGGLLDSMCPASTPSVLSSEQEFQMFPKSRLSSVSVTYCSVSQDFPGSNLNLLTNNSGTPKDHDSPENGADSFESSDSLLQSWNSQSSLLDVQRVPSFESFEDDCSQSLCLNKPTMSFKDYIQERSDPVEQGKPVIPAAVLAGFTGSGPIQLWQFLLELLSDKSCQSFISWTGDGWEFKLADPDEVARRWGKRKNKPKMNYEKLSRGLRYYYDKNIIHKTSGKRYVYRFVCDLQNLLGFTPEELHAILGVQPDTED
# In short: as §1
# [4] = target: T4, SPDEF (Homo sapiens, UniProt O95238 1-335)
# T4 sequence: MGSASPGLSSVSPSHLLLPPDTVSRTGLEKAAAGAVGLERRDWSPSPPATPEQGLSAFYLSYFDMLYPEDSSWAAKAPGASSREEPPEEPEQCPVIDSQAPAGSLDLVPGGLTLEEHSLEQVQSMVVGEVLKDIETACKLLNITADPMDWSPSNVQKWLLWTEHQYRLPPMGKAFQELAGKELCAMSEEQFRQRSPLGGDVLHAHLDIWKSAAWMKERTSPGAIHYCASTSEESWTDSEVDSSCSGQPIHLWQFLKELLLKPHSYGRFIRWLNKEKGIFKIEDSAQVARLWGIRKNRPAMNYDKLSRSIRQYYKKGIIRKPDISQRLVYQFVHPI
# In short: as §1
# [5] = target: T5, ETV7 (Homo sapiens, UniProt Q9Y603 1-341)
# T5 sequence: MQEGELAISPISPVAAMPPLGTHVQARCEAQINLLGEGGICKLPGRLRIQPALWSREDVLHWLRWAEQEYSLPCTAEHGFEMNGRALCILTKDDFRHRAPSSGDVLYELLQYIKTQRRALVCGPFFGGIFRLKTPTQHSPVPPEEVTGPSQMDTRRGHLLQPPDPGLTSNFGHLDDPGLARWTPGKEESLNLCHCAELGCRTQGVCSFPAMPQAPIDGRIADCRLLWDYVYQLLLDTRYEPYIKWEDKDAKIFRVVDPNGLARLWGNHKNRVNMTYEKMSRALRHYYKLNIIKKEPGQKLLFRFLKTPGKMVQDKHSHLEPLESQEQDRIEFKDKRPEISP
# In short: as §1
# [6] = target: T6, ELF5 (Homo sapiens, UniProt Q9UKW6-2 1-255)
# T6 sequence: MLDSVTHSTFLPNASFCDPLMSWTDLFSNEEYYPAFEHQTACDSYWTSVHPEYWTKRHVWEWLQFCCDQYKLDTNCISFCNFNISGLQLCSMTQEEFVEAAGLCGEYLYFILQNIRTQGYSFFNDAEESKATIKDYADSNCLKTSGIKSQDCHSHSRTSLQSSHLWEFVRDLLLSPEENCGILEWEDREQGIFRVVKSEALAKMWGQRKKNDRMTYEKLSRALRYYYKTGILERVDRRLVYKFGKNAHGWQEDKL
# In short: as §1
# [7] = target: T7, ETV3 (Homo sapiens, UniProt P41162-2 1-143)
# T7 sequence: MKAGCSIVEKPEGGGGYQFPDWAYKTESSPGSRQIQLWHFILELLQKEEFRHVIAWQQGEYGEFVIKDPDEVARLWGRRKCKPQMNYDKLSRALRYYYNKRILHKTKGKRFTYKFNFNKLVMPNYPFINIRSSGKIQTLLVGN
# In short: as §1
# [8] = target: ETV6 (Homo sapiens, UniProt P41212 1-452)
# Sequence of ETV6 (P41212 whole entry): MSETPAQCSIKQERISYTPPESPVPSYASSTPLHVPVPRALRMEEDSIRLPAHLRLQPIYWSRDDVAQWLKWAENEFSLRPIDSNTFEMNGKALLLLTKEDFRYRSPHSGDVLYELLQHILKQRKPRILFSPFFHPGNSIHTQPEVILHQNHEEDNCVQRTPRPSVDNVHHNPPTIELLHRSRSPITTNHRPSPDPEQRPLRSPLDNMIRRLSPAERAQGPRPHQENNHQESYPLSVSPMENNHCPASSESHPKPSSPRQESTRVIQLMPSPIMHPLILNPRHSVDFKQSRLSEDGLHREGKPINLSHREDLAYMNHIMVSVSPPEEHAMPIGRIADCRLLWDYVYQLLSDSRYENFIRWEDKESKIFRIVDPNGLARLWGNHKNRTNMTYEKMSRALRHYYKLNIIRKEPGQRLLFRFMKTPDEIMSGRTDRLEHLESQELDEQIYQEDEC
# In short: as §1
Sequence,binding signal [1],binding signal [2],binding signal [3],binding signal [4],binding signal [5],binding signal [6],binding signal [7],binding signal [8]
GCTTCC,"3.06 fold enrichment (6-mer frequency, TF over GST control)","3.36 fold enrichment (6-mer frequency, TF over GST control)","3.56 fold enrichment (6-mer frequency, TF over GST control)","3.67 fold enrichment (6-mer frequency, TF over GST control)","3.14 fold enrichment (6-mer frequency, TF over GST control)","4.78 fold enrichment (6-mer frequency, TF over GST control)","3.8 fold enrichment (6-mer frequency, TF over GST control)","4.28 fold enrichment (6-mer frequency, TF over GST control)"
TCTGCC,"1.35 fold enrichment (6-mer frequency, TF over GST control)","1.31 fold enrichment (6-mer frequency, TF over GST control)","1.45 fold enrichment (6-mer frequency, TF over GST control)","1.26 fold enrichment (6-mer frequency, TF over GST control)","1.49 fold enrichment (6-mer frequency, TF over GST control)","1.31 fold enrichment (6-mer frequency, TF over GST control)","1.35 fold enrichment (6-mer frequency, TF over GST control)","1.32 fold enrichment (6-mer frequency, TF over GST control)"
AAAACG,"1.24 fold enrichment (6-mer frequency, TF over GST control)","1.19 fold enrichment (6-mer frequency, TF over GST control)","1.21 fold enrichment (6-mer frequency, TF over GST control)","1.2 fold enrichment (6-mer frequency, TF over GST control)","1.14 fold enrichment (6-mer frequency, TF over GST control)","1.18 fold enrichment (6-mer frequency, TF over GST control)","1.15 fold enrichment (6-mer frequency, TF over GST control)","1.25 fold enrichment (6-mer frequency, TF over GST control)"
TACCAC,"1.21 fold enrichment (6-mer frequency, TF over GST control)","1.26 fold enrichment (6-mer frequency, TF over GST control)","1.27 fold enrichment (6-mer frequency, TF over GST control)","1.16 fold enrichment (6-mer frequency, TF over GST control)","1.15 fold enrichment (6-mer frequency, TF over GST control)","1.29 fold enrichment (6-mer frequency, TF over GST control)","1.2 fold enrichment (6-mer frequency, TF over GST control)","1.21 fold enrichment (6-mer frequency, TF over GST control)"
TACCAA,"1.14 fold enrichment (6-mer frequency, TF over GST control)","1.08 fold enrichment (6-mer frequency, TF over GST control)","1.18 fold enrichment (6-mer frequency, TF over GST control)","1.17 fold enrichment (6-mer frequency, TF over GST control)","1.13 fold enrichment (6-mer frequency, TF over GST control)","1.09 fold enrichment (6-mer frequency, TF over GST control)","1.13 fold enrichment (6-mer frequency, TF over GST control)","1.17 fold enrichment (6-mer frequency, TF over GST control)"
GACTCT,"1.58 fold enrichment (6-mer frequency, TF over GST control)","1.32 fold enrichment (6-mer frequency, TF over GST control)","1.36 fold enrichment (6-mer frequency, TF over GST control)","1.21 fold enrichment (6-mer frequency, TF over GST control)","1.23 fold enrichment (6-mer frequency, TF over GST control)","1.22 fold enrichment (6-mer frequency, TF over GST control)","1.22 fold enrichment (6-mer frequency, TF over GST control)","1.16 fold enrichment (6-mer frequency, TF over GST control)"
TTCTAC,"1.7 fold enrichment (6-mer frequency, TF over GST control)","1.51 fold enrichment (6-mer frequency, TF over GST control)","1.62 fold enrichment (6-mer frequency, TF over GST control)","1.5 fold enrichment (6-mer frequency, TF over GST control)","1.54 fold enrichment (6-mer frequency, TF over GST control)","1.54 fold enrichment (6-mer frequency, TF over GST control)","1.41 fold enrichment (6-mer frequency, TF over GST control)","1.49 fold enrichment (6-mer frequency, TF over GST control)"
TAGCCT,"1.28 fold enrichment (6-mer frequency, TF over GST control)","1.31 fold enrichment (6-mer frequency, TF over GST control)","1.25 fold enrichment (6-mer frequency, TF over GST control)","1.07 fold enrichment (6-mer frequency, TF over GST control)","1.2 fold enrichment (6-mer frequency, TF over GST control)","1.17 fold enrichment (6-mer frequency, TF over GST control)","1.32 fold enrichment (6-mer frequency, TF over GST control)","1.04 fold enrichment (6-mer frequency, TF over GST control)"
